# In the supplement of paper PMC10849652:
# Of roughly 7,900 targets only a part is listed; those with a hit were picked by preference. About 0.6% of all pairs of compound and target were hits. Values without a mark were called inactive.
# How the values were obtained:
# Experiment in all cases: log2 fold change, soluble protein after heating vs DMSO (PISA); higher = thermal stabilisation; K562 cells, 10 uM, 30 min; active = over 0.2 and 3.5 SD of the protein, either way, in both replicates (recomputed)
# bafetinib = compound: Cc1ccc(NC(=O)c2ccc(CN3CC[C@H](N(C)C)C3)c(C(F)(F)F)c2)cc1Nc1nccc(-c2cncnc2)n1 [bafetinib]
# How it was run: (§1)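 Aliquots of K562 cells (2×10^6 cells/mL) treated with 10 μM compound for 30 min were heated for 3 min over 48°C-58°C. After pooling and extraction in PBS with 0.5% NP-40 at 4°C, soluble protein from a 21,000xg, 90 min spin was quantified by TMTpro 16plex LC-MS/MS with channel sums equalised. Thermal stability is expressed against control samples, from duplicates, as a log2 fold change.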
# [1] = compound: Cc1cccc(CC(=O)N2CCc3c2ccc(-c2cn(C)c4ncnc(N)c24)c3F)n1
# How it was run: as §1
# nilotinib = compound: Cc1cn(-c2cc(NC(=O)c3ccc(C)c(Nc4nccc(-c5cccnc5)n4)c3)cc(C(F)(F)F)c2)cn1 [nilotinib]
# How it was run: as §1
# [2] = compound: Cc1nc(Nc2n[nH]c3c2CN(C(=O)N[C@H](CN(C)C)c2ccccc2)C3(C)C)c2sccc2n1
# How it was run: as §1
# dasatinib = compound: Cc1nc(Nc2ncc(C(=O)Nc3c(C)cccc3Cl)s2)cc(N2CCN(CCO)CC2)n1 [dasatinib]
# How it was run: as §1
# [3] = compound: Cc1ncc(-c2ccnc(Nc3ccc(S(C)(=O)=O)cc3)n2)n1C(C)C
# How it was run: as §1
# [4] = compound: Cn1cc(-c2ccc3c(c2)CCN3C(=O)Cc2cccc(C(F)(F)F)c2)c2c(N)ncnc21
# How it was run: as §1
# [5] = compound: Cn1cc(-c2ccc3nnc(C(F)(F)c4ccc5ncccc5c4)n3n2)cn1
# How it was run: as §1
# tipifarnib = compound: Cn1cncc1[C@@](N)(c1ccc(Cl)cc1)c1ccc2c(c1)c(-c1cccc(Cl)c1)cc(=O)n2C [tipifarnib]
# How it was run: as §1
# mubritinib = compound: FC(F)(F)c1ccc(/C=C/c2nc(COc3ccc(CCCCn4ccnn4)cc3)co2)cc1 [mubritinib]
# How it was run: as §1
# [6] = compound: NC(=O)Nc1cc(-c2cccc(F)c2)sc1C(=O)N[C@H]1CCCNC1
# How it was run: as §1
# [7] = compound: NC(=O)c1cnc(N[C@@H]2CCCC[C@@H]2N)nc1Nc1cccc(-n2nccn2)c1
# How it was run: as §1
# [8] = compound: NC1(c2ccc(-c3nc4ccn5c(=O)[nH]nc5c4cc3-c3ccccc3)cc2)CCC1
# How it was run: as §1
# [9] = compound: NCC(=O)Nc1ccc(-n2nc(C(F)(F)F)cc2-c2ccc3c(ccc4ccccc43)c2)cc1
# How it was run: as §1
# entinostat = compound: Nc1ccccc1NC(=O)c1ccc(CNC(=O)OCc2cccnc2)cc1 [entinostat]
# How it was run: as §1
# vorinostat = compound: O=C(CCCCCCC(=O)Nc1ccccc1)NO [vorinostat]
# How it was run: as §1
# citarinostat = compound: O=C(CCCCCCNC(=O)c1cnc(N(c2ccccc2)c2ccccc2Cl)nc1)NO [citarinostat]
# How it was run: as §1
# silmitasertib = compound: O=C(O)c1ccc2c(c1)nc(Nc1cccc(Cl)c1)c1ccncc12 [silmitasertib]
# How it was run: as §1
# [10] = compound: O=C1NC(=O)C(c2cnc3ccccn23)=C1c1cn2c3c(cc(F)cc13)CN(C(=O)N1CCCCC1)CC2
# How it was run: as §1
# [11] = compound: c1cc(OCCN2CCCCC2)cc(-c2n[nH]c3ccc(-c4nnc[nH]4)cc23)c1
# How it was run: as §1
# Chain of UniProt P48509 (P48509 whole entry, looked up): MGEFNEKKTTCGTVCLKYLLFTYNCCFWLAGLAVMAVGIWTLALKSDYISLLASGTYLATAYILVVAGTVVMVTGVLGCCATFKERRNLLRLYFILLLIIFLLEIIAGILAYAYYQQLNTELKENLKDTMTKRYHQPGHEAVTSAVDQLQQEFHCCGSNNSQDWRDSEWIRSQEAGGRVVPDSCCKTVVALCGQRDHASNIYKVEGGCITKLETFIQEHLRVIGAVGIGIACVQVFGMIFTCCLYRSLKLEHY
# Chain of UniProt P06493 (P06493 whole entry, looked up): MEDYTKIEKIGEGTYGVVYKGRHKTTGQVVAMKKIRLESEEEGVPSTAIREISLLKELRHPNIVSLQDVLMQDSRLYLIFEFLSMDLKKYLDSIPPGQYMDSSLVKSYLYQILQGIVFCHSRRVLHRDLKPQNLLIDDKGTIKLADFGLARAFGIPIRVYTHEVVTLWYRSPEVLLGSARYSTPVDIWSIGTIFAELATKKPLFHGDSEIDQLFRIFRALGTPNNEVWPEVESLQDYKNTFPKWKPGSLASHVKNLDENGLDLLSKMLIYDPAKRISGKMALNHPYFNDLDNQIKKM
# Chain of UniProt P35219 (P35219 whole entry, looked up): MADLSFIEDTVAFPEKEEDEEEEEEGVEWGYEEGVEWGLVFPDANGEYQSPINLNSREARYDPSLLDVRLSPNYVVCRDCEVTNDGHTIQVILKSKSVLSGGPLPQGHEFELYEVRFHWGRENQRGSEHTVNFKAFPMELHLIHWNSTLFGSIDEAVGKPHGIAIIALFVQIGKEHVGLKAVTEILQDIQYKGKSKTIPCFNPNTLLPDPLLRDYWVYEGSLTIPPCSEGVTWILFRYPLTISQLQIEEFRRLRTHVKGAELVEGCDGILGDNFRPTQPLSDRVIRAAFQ
# Chain of UniProt Q9UBY8 (Q9UBY8 whole entry, looked up): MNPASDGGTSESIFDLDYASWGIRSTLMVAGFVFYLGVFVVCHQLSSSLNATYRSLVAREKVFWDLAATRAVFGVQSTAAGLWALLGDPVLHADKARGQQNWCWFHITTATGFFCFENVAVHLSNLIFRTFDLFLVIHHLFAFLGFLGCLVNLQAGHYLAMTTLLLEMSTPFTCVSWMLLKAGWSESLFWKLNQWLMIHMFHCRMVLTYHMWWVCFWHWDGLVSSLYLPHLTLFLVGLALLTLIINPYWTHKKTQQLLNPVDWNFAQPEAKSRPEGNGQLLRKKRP
# Chain of UniProt Q00587 (Q00587 whole entry, looked up): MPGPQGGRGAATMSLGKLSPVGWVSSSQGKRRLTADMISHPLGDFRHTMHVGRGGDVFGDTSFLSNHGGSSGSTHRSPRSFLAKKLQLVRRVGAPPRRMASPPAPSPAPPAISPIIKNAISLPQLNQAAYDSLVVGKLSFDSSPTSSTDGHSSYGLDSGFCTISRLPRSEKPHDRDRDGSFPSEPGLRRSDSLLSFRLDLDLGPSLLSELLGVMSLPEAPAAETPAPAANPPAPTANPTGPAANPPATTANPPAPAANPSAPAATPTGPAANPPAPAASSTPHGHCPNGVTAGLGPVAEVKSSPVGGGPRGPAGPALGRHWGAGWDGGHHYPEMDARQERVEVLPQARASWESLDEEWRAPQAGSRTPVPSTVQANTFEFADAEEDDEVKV
# Chain of UniProt O60563 (O60563 whole entry, looked up): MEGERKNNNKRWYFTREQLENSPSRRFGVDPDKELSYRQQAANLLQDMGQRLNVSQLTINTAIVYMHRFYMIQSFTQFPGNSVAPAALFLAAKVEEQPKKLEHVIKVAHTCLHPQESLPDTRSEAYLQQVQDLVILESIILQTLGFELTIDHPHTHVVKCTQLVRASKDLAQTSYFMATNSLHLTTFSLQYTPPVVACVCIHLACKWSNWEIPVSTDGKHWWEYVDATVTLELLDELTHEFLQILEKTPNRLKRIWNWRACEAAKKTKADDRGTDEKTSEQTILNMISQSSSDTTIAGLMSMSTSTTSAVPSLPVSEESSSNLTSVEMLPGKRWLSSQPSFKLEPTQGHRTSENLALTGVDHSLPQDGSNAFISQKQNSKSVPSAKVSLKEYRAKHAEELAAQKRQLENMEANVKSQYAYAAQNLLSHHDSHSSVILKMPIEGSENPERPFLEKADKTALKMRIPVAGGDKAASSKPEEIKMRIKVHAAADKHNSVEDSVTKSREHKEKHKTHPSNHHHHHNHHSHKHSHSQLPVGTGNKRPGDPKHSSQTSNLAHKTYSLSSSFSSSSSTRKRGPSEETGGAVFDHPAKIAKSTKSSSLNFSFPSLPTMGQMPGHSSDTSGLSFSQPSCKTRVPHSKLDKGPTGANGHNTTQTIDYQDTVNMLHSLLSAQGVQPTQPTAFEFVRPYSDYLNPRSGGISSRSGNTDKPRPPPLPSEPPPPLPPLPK
# Chain of UniProt Q16630 (Q16630 whole entry, looked up): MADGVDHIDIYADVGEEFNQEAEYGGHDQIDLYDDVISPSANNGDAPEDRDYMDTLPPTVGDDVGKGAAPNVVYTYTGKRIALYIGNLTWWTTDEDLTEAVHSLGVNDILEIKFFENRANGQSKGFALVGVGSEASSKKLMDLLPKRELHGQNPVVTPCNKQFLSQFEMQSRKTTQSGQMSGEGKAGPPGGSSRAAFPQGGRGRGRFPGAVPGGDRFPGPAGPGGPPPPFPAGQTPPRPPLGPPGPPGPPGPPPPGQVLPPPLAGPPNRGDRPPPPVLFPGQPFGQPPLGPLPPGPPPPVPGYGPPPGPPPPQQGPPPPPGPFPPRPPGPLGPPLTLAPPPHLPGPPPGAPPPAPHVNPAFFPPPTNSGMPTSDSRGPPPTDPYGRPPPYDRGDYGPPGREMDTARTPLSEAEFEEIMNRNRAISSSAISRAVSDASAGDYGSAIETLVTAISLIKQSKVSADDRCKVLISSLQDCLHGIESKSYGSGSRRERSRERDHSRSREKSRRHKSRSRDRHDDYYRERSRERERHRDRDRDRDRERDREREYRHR
# Chain of UniProt Q9UHN6 (Q9UHN6 whole entry, looked up): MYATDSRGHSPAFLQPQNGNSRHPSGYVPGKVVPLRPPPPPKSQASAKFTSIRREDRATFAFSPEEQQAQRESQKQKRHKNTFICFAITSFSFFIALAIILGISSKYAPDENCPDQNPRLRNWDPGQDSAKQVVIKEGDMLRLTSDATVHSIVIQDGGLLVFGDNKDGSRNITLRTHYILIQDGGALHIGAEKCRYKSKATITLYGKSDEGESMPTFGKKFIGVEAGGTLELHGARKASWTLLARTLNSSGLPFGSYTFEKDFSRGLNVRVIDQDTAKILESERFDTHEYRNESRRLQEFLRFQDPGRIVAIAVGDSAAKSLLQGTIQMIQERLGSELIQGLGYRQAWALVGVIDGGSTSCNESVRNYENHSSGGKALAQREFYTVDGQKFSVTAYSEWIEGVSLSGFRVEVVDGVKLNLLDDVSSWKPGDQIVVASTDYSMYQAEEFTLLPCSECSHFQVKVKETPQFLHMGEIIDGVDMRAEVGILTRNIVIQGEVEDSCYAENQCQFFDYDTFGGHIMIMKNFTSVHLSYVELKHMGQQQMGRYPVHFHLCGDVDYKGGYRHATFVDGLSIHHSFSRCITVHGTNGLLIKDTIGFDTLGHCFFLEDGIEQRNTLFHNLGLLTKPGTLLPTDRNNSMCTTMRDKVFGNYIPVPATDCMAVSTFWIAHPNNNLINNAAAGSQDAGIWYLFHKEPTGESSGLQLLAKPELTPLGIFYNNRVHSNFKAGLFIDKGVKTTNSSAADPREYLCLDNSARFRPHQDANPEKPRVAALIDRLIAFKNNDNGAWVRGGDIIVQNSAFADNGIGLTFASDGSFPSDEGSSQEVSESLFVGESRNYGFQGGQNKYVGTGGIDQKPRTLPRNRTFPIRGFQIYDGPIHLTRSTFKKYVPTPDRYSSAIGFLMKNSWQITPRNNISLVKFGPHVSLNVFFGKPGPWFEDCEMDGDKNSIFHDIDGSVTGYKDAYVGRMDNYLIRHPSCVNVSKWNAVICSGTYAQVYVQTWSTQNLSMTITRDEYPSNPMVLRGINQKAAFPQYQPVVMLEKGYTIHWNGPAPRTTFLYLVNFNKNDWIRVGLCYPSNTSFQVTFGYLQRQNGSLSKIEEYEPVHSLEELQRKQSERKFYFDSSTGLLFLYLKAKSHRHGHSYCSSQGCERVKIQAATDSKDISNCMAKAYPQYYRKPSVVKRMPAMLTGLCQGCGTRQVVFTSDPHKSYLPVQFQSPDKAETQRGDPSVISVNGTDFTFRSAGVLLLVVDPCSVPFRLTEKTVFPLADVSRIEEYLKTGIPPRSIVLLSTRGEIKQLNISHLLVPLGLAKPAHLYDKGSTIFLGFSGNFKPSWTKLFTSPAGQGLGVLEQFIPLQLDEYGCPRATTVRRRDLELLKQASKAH
# Chain of UniProt P51790 (P51790 whole entry, looked up): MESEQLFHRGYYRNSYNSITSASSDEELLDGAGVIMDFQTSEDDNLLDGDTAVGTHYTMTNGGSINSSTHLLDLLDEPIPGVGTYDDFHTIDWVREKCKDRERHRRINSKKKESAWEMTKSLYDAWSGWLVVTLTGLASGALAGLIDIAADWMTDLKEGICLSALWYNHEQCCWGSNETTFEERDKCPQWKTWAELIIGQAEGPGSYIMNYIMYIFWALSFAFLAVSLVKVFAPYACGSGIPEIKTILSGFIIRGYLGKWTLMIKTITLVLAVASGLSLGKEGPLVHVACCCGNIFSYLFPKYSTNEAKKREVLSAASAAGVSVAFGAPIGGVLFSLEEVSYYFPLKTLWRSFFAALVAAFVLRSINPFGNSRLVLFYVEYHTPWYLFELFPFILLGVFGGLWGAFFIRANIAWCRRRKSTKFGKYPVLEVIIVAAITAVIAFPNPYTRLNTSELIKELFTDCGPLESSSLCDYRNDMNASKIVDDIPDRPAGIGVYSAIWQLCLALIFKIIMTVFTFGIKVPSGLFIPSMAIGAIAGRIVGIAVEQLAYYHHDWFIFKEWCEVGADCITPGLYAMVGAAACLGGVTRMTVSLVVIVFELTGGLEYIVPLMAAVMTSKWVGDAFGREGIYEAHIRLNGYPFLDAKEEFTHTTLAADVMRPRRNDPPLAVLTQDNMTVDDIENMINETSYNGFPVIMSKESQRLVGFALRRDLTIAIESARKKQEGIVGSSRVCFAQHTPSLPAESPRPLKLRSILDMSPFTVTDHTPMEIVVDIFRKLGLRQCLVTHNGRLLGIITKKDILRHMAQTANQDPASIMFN
Target,log2 fold change (bafetinib),log2 fold change [1],log2 fold change (nilotinib),log2 fold change [2],log2 fold change (dasatinib),log2 fold change [3],log2 fold change [4],log2 fold change [5],log2 fold change (tipifarnib),log2 fold change (mubritinib),log2 fold change [6],log2 fold change [7],log2 fold change [8],log2 fold change [9],log2 fold change (entinostat),log2 fold change (vorinostat),log2 fold change (citarinostat),log2 fold change (silmitasertib),log2 fold change [10],log2 fold change [11]
CLTB (UniProt P09497),0.095,0.002,0.077,0.024,0.081,0.005,-0.02,-0.019,-0.006,-0.016,0.088,0.101,0.043,0.117,-0.076,0.003,-0.013,-0.005,-0.043,0.07
CNDP2 (UniProt Q96KP4),-0.03,0.006,0.045,-0.015,-0.031,-0.041,0.066,0.032,-0.067,0.101,-0.013,-0.035,-0.052,0.01,-0.015,-0.015,0.023,-0.065,-0.005,0.001
CLPP (UniProt Q16740),0.025,-0.045,0.022,0.005,0.063,-0.016,0.115,0.02,0.003,0.004,0.044,-0.027,0.027,-0.008,0.029,-0.05,0.027,0.007,0.096,-0.031
CCNT1 (UniProt O60563),0.062,0.036,0.027,-0.272,-0.016,-0.301,-0.051,-0.122,0.142,-0.093,-0.027,-0.03,-0.021,-0.02,0.034,0.176,0.053,0,0.047,-0.094
C4orf33 (UniProt Q8N1A6),-0.143,0.01,0.03,-0.024,-0.002,-0.1,0.056,0.031,-0.007,0.054,0.152,-0.003,-0.218,-0.061,-0.156,-0.05,0,-0.126,0.019,-0.063
COX6B1 (UniProt P14854),-0.081,-0.023,-0.02,-0.01,0.019,-0.027,0.228,0.377 (active),-0.044,0.054,-0.039,-0.019,-0.146,0.007,0.085,-0.06,-0.007,-0.009,-0.126,-0.017
CCDC9 (UniProt Q9Y3X0),-0.011,-0.032,0.002,0.117,0.072,0.028,-0.046,-0.05,-0.004,-0.038,0.021,0.034,0.121,0.02,-0.088,-0.051,-0.069,-0.051,0.021,-0.015
CRKL (UniProt P46109),-1.41 (active),0.013,-1.34 (active),-0.054,-2.17 (active),0.023,0.004,0.028,0.024,0.049,-1.11 (active),-0.019,-0.015,-0.005,0.004,0.023,0.005,0.066,-0.031,-0.064
CES2 isoform 4 (UniProt O00748),-0.006,-0.104,0.274,-0.045,0.119,-0.036,0.489 (active),0.166,0.28,0.111,0.116,0.017,-0.051,0.095,-0.083,-0.017,-0.083,0.076,0.027,-0.016
COMMD2 (UniProt Q86X83),0.162,-0.066,-0.132,-0.069,-0.177,0.097,-0.099,0.057,0.025,0.101,-0.007,-0.034,-0.098,0.039,-0.062,0.049,0.011,0.053,0.011,-0.08
CBS (UniProt P35520),-0.031,-0.029,0.025,-0.012,0.018,-0.003,0.079,0.035,-0.023,0.056,-0.008,0.006,-0.025,0.016,-0.033,-0.031,-0.058,-0.038,-0.027,0.027
CDC42EP1 (UniProt Q00587),-0.115,0.092,-0.072,-0.59 (active),-0.2,-0.211,0.079,0.051,0.049,0.007,-0.272,-0.258,-0.399,-0.063,0.1,0.158,0.108,-0.04,-0.118,-0.138
CDC26 (UniProt Q8NHZ8),-0.034,0.162,-0.011,-0.059,0.143,0.029,0.179,-0.027,0.131,-0.028,0.034,0.352,0.152,0.704 (active),0.097,0.019,-0.025,-0.003,0.007,-0.003
CKS1B (UniProt P61024),-0.065,-0.06,0.14,-0.016,0,0.026,0.067,0.017,-0.043,0.056,-0.029,-0.03,-0.082,0.042,-0.02,0.025,0.009,0.063,-0.084,-0.067
CA8 (UniProt P35219),-0.042,0.079,0.006,-0.017,-0.187,-0.01,0.083,-0.063,-0.064,0.06,0.035,-0.069,-0.167,-0.058,0.049,0.025,0.108,0.029,-0.142,-0.027
CDK1 (UniProt P06493),0.002,-0.022,0.022,-0.196,-0.092,-0.199,-0.067,-0.023,-0.019,0.083,-0.036,0.004,-0.068,-0.047,0,0.05,0.051,–,-0.079,-0.032
CD151 (UniProt P48509),0.135,0.015,-0.072,0.157,0.063,0.019,0.025,-0.002,-0.076,-0.092,-0.054,0.139,0.125,0.024,0.094,-0.025,-0.007,0.031,-0.063,-0.009
CLCN3 (UniProt P51790),-0.112,-0.022,-0.007,0.04,0.019,-0.027,0.03,0.049,0.015,0.024,-0.019,-0.099,-0.264,-0.078,-0.012,-0.022,0.011,0.011,0.038,-0.01
CLN8 (UniProt Q9UBY8),-0.209,-0.662 (active),0.051,-0.11,0.032,-0.083,0.258,0.266,0.003,-0.08,-0.062,-0.002,0.334,0,0.058,-0.061,0.064,0.075,–,-0.095
CAD (UniProt P27708),0.011,0.06,-0.095,-0.008,-0.386 (active),0.081,-0.012,-0.097,-0.032,-0.006,0.033,-0.014,-0.145,0.008,-0.026,0.088,0.014,0.003,0.108,-0.141
CPSF6 isoform 2 (UniProt Q16630),0.079,-0.136,0.06,-1.43 (active),0.009,0.014,0.039,-0.008,0.031,0.006,-0.027,-0.037,-0.01,0.029,-0.008,-0.007,0.004,-0.225 (active),-0.003,-0.179
CSTF3 (UniProt Q12996),-0.004,0.044,-0.044,0.176,-0.021,0.158,-0.009,-0.01,0.009,0.019,0.011,-0.027,-0.046,-0.032,-0.032,-0.032,-0.021,0.029,0.027,0.012
CIZ1 (UniProt Q9ULV3),-0.063,0.013,0.016,-0.181,-0.016,-0.063,0.021,-0.066,0.008,0.019,-0.031,-0.087,-0.053,-0.022,-0.032,0.036,0.023,0.026,0.074,-0.045
CEMIP2 (UniProt Q9UHN6),-0.018,0.002,0.069,0.083,-0.044,0.031,0.03,0.179,0.033,-0.024,–,0.072,-0.243,-0.072,–,0.038,0.124,0.057,0.034,-0.078
